Assay results taken from PubChem BioAssay (NCI).
This is part of a sample that, as a whole, favours compounds with a hit. Of some 83,000 tested, about 20% had one in any assay.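 Assay: single dose, 48 h. Readout: percent growth (0 = no net growth; negative = cell death). Active: <10.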 Values without a mark were called inactive. Activity calls are given as the source filed them.

Columns and labels:
Experiment in all cases: NCI-60 one-dose screen, 48 h (100 = growth as untreated, 0 = no growth, -100 = all killed)
NCI-H23 lung = details: 10 µM unless noted
NCI-H322M lung = details: 10 µM unless noted
HOP-62 NSCLC = details: 10 µM unless noted
NCI-H460 lung = details: 10 µM unless noted
HOP-92 NSCLC = details: 10 µM unless noted
NCI-H522 lung = details: 10 µM
A549/ATCC NSCLC = details: 10 µM unless noted
786-0 renal = details: 10 µM unless noted
DU-145 prostate = details: 10 µM unless noted
K-562 leukemia = details: 10 µM unless noted
MALME-3M melanoma = details: 10 µM unless noted
MDA-MB-231 breast = details: 10 µM unless noted
RXF 393 renal = details: 10 µM unless noted
SF-268 CNS = details: 10 µM unless noted
SF-295 CNS = details: 10 µM unless noted
SF-539 CNS = details: 10 µM unless noted
UACC-257 melanoma = details: 10 µM unless noted
M14 melanoma = details: 10 µM unless noted

For COC(=O)c1c2c(c(C)[n+]([O-])c1C)C(=O)C=C(NCc1ccc(Cl)cc1)C2=O, which growth (NCI-H23 lung) is on record?
The growth was -35.7% (active).

And the growth (NCI-H322M lung)?
The growth was -7.11% (active).

And the growth (HOP-62 NSCLC)?
The growth was 2.25% (active).

And the growth (NCI-H460 lung)?
Its growth is 0.382% (active).

And the growth (HOP-92 NSCLC)?
The growth was -27.9% (active).

And the growth (NCI-H522 lung)?
Its growth is -15.1% (active).

What about the growth (A549/ATCC NSCLC) of the same compound?
The growth was -16.5% (active).

And the growth (786-0 renal)?
Its growth is 7.94% (active).

And the growth (DU-145 prostate)?
Its growth is -83.7% (active).

What about the growth (K-562 leukemia) of the same compound?
Its growth is 1.55% (active).

What about the growth (MALME-3M melanoma) of the same compound?
The growth was -95% (active).

What about the growth (MDA-MB-231 breast) of the same compound?
Its growth is -20.7% (active).

And the growth (RXF 393 renal)?
Its growth is -31.7% (active).

And the growth (SF-268 CNS)?
Its growth is 0.305% (active).

And the growth (SF-295 CNS)?
The growth was -59.7% (active).

And the growth (SF-539 CNS)?
Its growth is -89.8% (active).

What about the growth (UACC-257 melanoma) of the same compound?
The growth was -84.7% (active).

And the growth (M14 melanoma)?
The growth was -85.5% (active).

With CCCCC(O)Cn1ncc(C(=O)OCC)c1NC(=O)NCc1ccccc1C(F)(F)F (configuration not stated) as the compound, how does the growth (NCI-H23 lung) read?
Its growth is 98.1%.

And the growth (NCI-H322M lung)?
Its growth is 105%.

And the growth (HOP-62 NSCLC)?
Its growth is 93.4%.

What about the growth (NCI-H460 lung) of the same compound?
Its growth is 103%.

What about the growth (HOP-92 NSCLC) of the same compound?
The growth was 84.7%.

What about the growth (NCI-H522 lung) of the same compound?
Its growth is 88.3%.

And the growth (786-0 renal)?
Its growth is 93.2%.

What about the growth (DU-145 prostate) of the same compound?
Its growth is 102%.

And the growth (K-562 leukemia)?
The growth was 71.8%.

And the growth (MALME-3M melanoma)?
The growth was 93.2%.

What about the growth (MDA-MB-231 breast) of the same compound?
The growth was 92.2%.

What about the growth (RXF 393 renal) of the same compound?
The growth was 106%.

And the growth (SF-268 CNS)?
Its growth is 97.7%.

And the growth (SF-295 CNS)?
Its growth is 94.3%.

And the growth (SF-539 CNS)?
Its growth is 95.9%.

And the growth (UACC-257 melanoma)?
The growth was 93.7%.

And the growth (M14 melanoma)?
Its growth is 95.2%.

For O=S(=O)(Nc1ccccc1Cl)c1ccc(-c2cnc(C3CC3)o2)cc1, which growth (NCI-H23 lung) is on record?
The growth was 39.9%.

What about the growth (NCI-H322M lung) of the same compound?
Its growth is 42.3%.

And the growth (HOP-62 NSCLC)?
Its growth is 34.1%.

And the growth (NCI-H460 lung)?
The growth was 18%.

What about the growth (HOP-92 NSCLC) of the same compound?
The growth was 37.1%.

And the growth (NCI-H522 lung)?
Its growth is 10.9%.

What about the growth (A549/ATCC NSCLC) of the same compound?
Its growth is 31.4%.

And the growth (786-0 renal)?
The growth was 51.1%.

What about the growth (DU-145 prostate) of the same compound?
Its growth is 13.5%.

And the growth (K-562 leukemia)?
The growth was 20.1%.

What about the growth (MALME-3M melanoma) of the same compound?
Its growth is 47.3%.

What about the growth (MDA-MB-231 breast) of the same compound?
The growth was 34.8%.

And the growth (RXF 393 renal)?
The growth was -27% (active).

What about the growth (SF-268 CNS) of the same compound?
The growth was 53.5%.

What about the growth (SF-295 CNS) of the same compound?
Its growth is 12.2%.

What about the growth (SF-539 CNS) of the same compound?
The growth was -22.7% (active).

What about the growth (UACC-257 melanoma) of the same compound?
The growth was 69.4%.

And the growth (M14 melanoma)?
Its growth is 19%.

With COc1ccc(/C=N/OCC(O)CNCc2ccccc2)cc1OC1CCCC1 (configuration not stated) as the compound, how does the growth (NCI-H23 lung) read?
Its growth is 106%.

And the growth (NCI-H322M lung)?
The growth was 97.2%.

What about the growth (HOP-62 NSCLC) of the same compound?
Its growth is 93.5%.

And the growth (NCI-H460 lung)?
The growth was 102%.

What about the growth (HOP-92 NSCLC) of the same compound?
Its growth is 79.6%.

And the growth (NCI-H522 lung)?
Its growth is 105%.

And the growth (A549/ATCC NSCLC)?
Its growth is 93.5%.

What about the growth (786-0 renal) of the same compound?
Its growth is 89.5%.

And the growth (DU-145 prostate)?
The growth was 105%.

What about the growth (K-562 leukemia) of the same compound?
The growth was 78%.

What about the growth (MALME-3M melanoma) of the same compound?
The growth was 106%.

What about the growth (MDA-MB-231 breast) of the same compound?
Its growth is 101%.

And the growth (RXF 393 renal)?
Its growth is 95.5%.

And the growth (SF-268 CNS)?
Its growth is 91.7%.

And the growth (SF-295 CNS)?
The growth was 103%.

What about the growth (SF-539 CNS) of the same compound?
The growth was 98%.

What about the growth (UACC-257 melanoma) of the same compound?
Its growth is 97.2%.

What about the growth (M14 melanoma) of the same compound?
The growth was 98.4%.

With O=C1Nc2ccc(Cl)cc2/C1=N/N=C(c1ccccc1)c1ccccc1 as the compound, how does the growth (NCI-H23 lung) read?
Its growth is 93.9%.

And the growth (NCI-H322M lung)?
The growth was 98.1%.

What about the growth (HOP-62 NSCLC) of the same compound?
Its growth is 83.3%.

And the growth (NCI-H460 lung)?
The growth was 100%.

What about the growth (HOP-92 NSCLC) of the same compound?
The growth was 94.2%.

What about the growth (NCI-H522 lung) of the same compound?
Its growth is 83.4%.

And the growth (786-0 renal)?
The growth was 102%.

What about the growth (DU-145 prostate) of the same compound?
The growth was 103%.

And the growth (K-562 leukemia)?
The growth was 93.3%.

What about the growth (MALME-3M melanoma) of the same compound?
Its growth is 87.9%.

And the growth (MDA-MB-231 breast)?
The growth was 75.6%.

What about the growth (RXF 393 renal) of the same compound?
Its growth is 109%.

What about the growth (SF-268 CNS) of the same compound?
The growth was 97.8%.

And the growth (SF-295 CNS)?
Its growth is 92.6%.

And the growth (SF-539 CNS)?
The growth was 97%.

What about the growth (UACC-257 melanoma) of the same compound?
Its growth is 98.5%.

What about the growth (M14 melanoma) of the same compound?
The growth was 102%.

With O=C(CC(O)c1ccccc1)Nc1ccccn1 (configuration not stated) as the compound, how does the growth (NCI-H23 lung) read?
Its growth is 98.6%.

And the growth (NCI-H322M lung)?
The growth was 93.3%.

And the growth (HOP-62 NSCLC)?
The growth was 103%.

And the growth (NCI-H460 lung)?
The growth was 112%.

What about the growth (HOP-92 NSCLC) of the same compound?
The growth was 77%.

And the growth (NCI-H522 lung)?
The growth was 96%.

What about the growth (A549/ATCC NSCLC) of the same compound?
The growth was 95.8%.

And the growth (786-0 renal)?
Its growth is 102%.

What about the growth (DU-145 prostate) of the same compound?
Its growth is 104%.

What about the growth (K-562 leukemia) of the same compound?
The growth was 84.1%.

And the growth (MALME-3M melanoma)?
The growth was 94.2%.

And the growth (MDA-MB-231 breast)?
Its growth is 104%.

And the growth (RXF 393 renal)?
Its growth is 131%.

What about the growth (SF-268 CNS) of the same compound?
The growth was 103%.

What about the growth (SF-295 CNS) of the same compound?
Its growth is 108%.

What about the growth (SF-539 CNS) of the same compound?
Its growth is 97.6%.

And the growth (UACC-257 melanoma)?
The growth was 94.9%.

And the growth (M14 melanoma)?
The growth was 99.7%.

COC(=O)c1c2c(c(C)[n+]([O-])c1C)C(=O)C=C(NCc1cccc(Cl)c1)C2=O was tested. Which growth (NCI-H23 lung) did it give?
The growth was -63% (active).

What about the growth (NCI-H322M lung) of the same compound?
Its growth is -18.3% (active).

What about the growth (HOP-62 NSCLC) of the same compound?
The growth was -19.8% (active).

And the growth (NCI-H460 lung)?
Its growth is -3.61% (active).

What about the growth (HOP-92 NSCLC) of the same compound?
Its growth is -32.2% (active).

What about the growth (NCI-H522 lung) of the same compound?
Its growth is -63.5% (active).

And the growth (A549/ATCC NSCLC)?
The growth was -49.5% (active).

What about the growth (786-0 renal) of the same compound?
Its growth is 6.87% (active).

And the growth (DU-145 prostate)?
Its growth is -98.3% (active).

And the growth (K-562 leukemia)?
The growth was -1.12% (active).

And the growth (MALME-3M melanoma)?
The growth was -96.9% (active).

And the growth (MDA-MB-231 breast)?
The growth was -27.3% (active).

What about the growth (RXF 393 renal) of the same compound?
Its growth is -32.1% (active).

What about the growth (SF-268 CNS) of the same compound?
The growth was -0.347% (active).

And the growth (SF-295 CNS)?
Its growth is -96% (active).

What about the growth (SF-539 CNS) of the same compound?
The growth was -91.7% (active).

What about the growth (UACC-257 melanoma) of the same compound?
The growth was -88.5% (active).

What about the growth (M14 melanoma) of the same compound?
Its growth is -79.6% (active).

Which growth (NCI-H23 lung) does the source give for COc1ccc(/C=N/OCC(O)CN2CCC(O)CC2)cc1OC1CCCC1 (configuration not stated) here?
Its growth is 106%.

And the growth (NCI-H322M lung)?
The growth was 108%.

And the growth (HOP-62 NSCLC)?
Its growth is 103%.

What about the growth (NCI-H460 lung) of the same compound?
The growth was 106%.

And the growth (HOP-92 NSCLC)?
Its growth is 98.2%.

And the growth (NCI-H522 lung)?
The growth was 99.2%.

And the growth (A549/ATCC NSCLC)?
Its growth is 101%.

What about the growth (786-0 renal) of the same compound?
The growth was 102%.

What about the growth (DU-145 prostate) of the same compound?
The growth was 109%.

What about the growth (K-562 leukemia) of the same compound?
Its growth is 100%.

What about the growth (MALME-3M melanoma) of the same compound?
Its growth is 108%.

And the growth (MDA-MB-231 breast)?
The growth was 99.7%.

What about the growth (RXF 393 renal) of the same compound?
Its growth is 115%.

And the growth (SF-268 CNS)?
Its growth is 94.7%.

What about the growth (SF-295 CNS) of the same compound?
Its growth is 104%.

And the growth (SF-539 CNS)?
The growth was 101%.

And the growth (UACC-257 melanoma)?
The growth was 109%.

What about the growth (M14 melanoma) of the same compound?
Its growth is 94.3%.
